{
  "source": "PubChem BioAssay (NCATS)",
  "note": "Records with an inconclusive call do not appear. Where a call stands in place of a potency, no number is given. The source made the active and inactive calls. Calls come from the whole dose curve; as a rule, active = well fitted cell-killing curve with a large enough effect; inconclusive = small, poorly fitted or top-dose-only effect, or effect the other way; inactive = flat fitted curve, though single readings scatter.",
  "data": [
    {"tested_on": "Hek293T", "assay": "Primary qHTS to identify gynecologic anti-cancer compounds using libraries of approved drugs and bioactive compounds (AID 1345084); note: nearly all actives have a fitted effect of over 55% in size", "conditions": "Gynecologic cancer cell panel viability, ATPlite luminescence, 48 h, control line for the selectivity index; series mostly up to 57.5 µM", "procedure,_shortened": "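Five-concentration response, 48 h; readout is ATP-driven luciferase luminescence.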", "values": [
      {"compound": "NC(Cc1c[nH]c2ccccc12)C(=O)NC(CCC(=O)O)C(=O)O", "note": "(stereo not drawn)", "Potency": "inactive"},
      {"compound": "C[C@@H]1O[C@@H](O[C@H]2[C@H](OC(=O)[C@]34CCC(C)(C)C[C@H]3C3=CCC5[C@@]6(C)C[C@H](O)[C@H](O[C@@H]7O[C@H](CO)[C@@H](O[C@@H]8O[C@H](CO)[C@@H](O)[C@H](O)[C@H]8O)[C@H](O)[C@H]7O)[C@@](C)(CO)C6[C@H](O)C[C@@]5(C)[C@]3(C)C[C@H]4O)OC[C@H](O)[C@@H]2O)[C@H](O)[C@H](O)[C@H]1O[C@@H]1OC[C@@H](O)[C@H](O[C@@H]2OC[C@](O)(CO)[C@H]2O)[C@H]1O", "note": "(stereo partly drawn)", "activity change, negative = cytotoxicity": "1.73% [at 6.55 µM] (inactive)"},
      {"compound": "CC(C)C1=CC2=CCC3[C@](C)(CCC[C@@]3(C)C(=O)O)C2CC1=O", "note": "(stereo partly drawn)", "Potency": "inactive"},
      {"compound": "CC1(C)CC[C@]2(C(=O)O[C@@H]3O[C@H](CO)[C@@H](O)[C@H](O)[C@H]3O)CC[C@]3(C)C(=CCC4[C@@]5(C)C[C@@H](O)[C@H](O)[C@@](C)(CO)C5CC[C@]43C)C2C1", "note": "(stereo partly drawn)", "Potency": "inactive"},
      {"compound": "COc1ccc([C@H]2Cc3cccc(O)c3C(=O)O2)cc1", "Potency": "inactive"},
      {"compound": "O=C(O)C[C@@H](NC(=O)c1cc(-c2ccc(-c3ccncc3)cc2)cs1)c1ccccc1", "Potency": "inactive"},
      {"compound": "C[C@@H]1CC[C@]2(C(=O)O)CC[C@]3(C)C(=CCC4[C@]5(C)C(CC[C@]43C)C(C)(C)[C@@H](O)[C@H](O)[C@@H]5O)C2[C@]1(C)O", "note": "(stereo partly drawn)", "Potency": "inactive"},
      {"compound": "CCC(=O)NS(=O)(=O)c1ccc(-c2c(-c3ccccc3)noc2C)cc1", "Potency": "inactive"},
      {"compound": "CC(C)(C)c1cc(CN2CCN(CC(O)c3ccc(Cl)cc3)CC2)cc(C(C)(C)C)c1O", "note": "(stereo not drawn)", "Potency": "inactive"},
      {"compound": "CCOc1nc2cccc(C(=O)O)c2n1Cc1ccc(-c2ccccc2-c2noc(=O)[nH]2)cc1", "Potency": "inactive"},
      {"compound": "CC1(O)CCC2C(C(=O)O)=COC(OC3OC(CO)C(O)C(O)C3OC(=O)/C=C/c3ccc(O)cc3)C21", "note": "(stereo not drawn)", "Potency": "inactive"},
      {"compound": "COc1c2c(c(C)c3c1C(=O)OC3)O[C@@]1(C)C[C@@H](O)[C@]34O[C@](OC)(CC[C@]3(C)[C@H]1C2)OC4(C)C", "Potency": "inactive"},
      {"compound": "CN1Cc2c(N)cccc2C(c2ccccc2)C1", "note": "(stereo not drawn)", "Potency": "inactive"},
      {"compound": "COC(=O)CC1(O)C(=O)Nc2ccccc21", "note": "(stereo not drawn)", "Potency": "inactive"},
      {"compound": "CC1=C2[C@@H]([C@H](C)CC[C@H]2/C=C(\\C)C(=O)O)[C@H](O)C1", "Potency": "inactive"},
      {"compound": "C[C@]12C=CC(=O)C=C1CC[C@@H]1[C@@H]2[C@@H](O)C[C@@]2(C)[C@H]1CC[C@]2(O)C(=O)COC(=O)CCC(=O)O", "Potency": "inactive"},
      {"compound": "O=C(/C=C/c1ccc(O)cc1)OC[C@]12O[C@H]1[C@@H](O)[C@@H]1C=CO[C@@H](O[C@@H]3O[C@H](CO)[C@@H](O)[C@H](O)[C@H]3O)[C@@H]12", "Potency": "inactive"},
      {"compound": "CC(=O)OCC(=O)O[C@@H]1[C@H]2[C@@H](OC(=O)c3ccccc3)[C@@H](C)C[C@]2(O)[C@H](OC(C)=O)C2(C)[C@H]3CC(C)(C)C(=O)[C@@H]3CC1(OC(C)=O)[C@@H]2OC(C)=O", "note": "(stereo partly drawn)", "Potency": "inactive"},
      {"compound": "CN1C(=O)c2ccccc2-n2c(nc3ccccc3c2=O)[C@@]12O[C@H]2c1ccccc1", "Potency": "inactive"},
      {"compound": "C#Cc1cnc2[nH]c(=O)n(C(CC)CC)c2n1", "Potency": "inactive"},
      {"compound": "CCNC(=O)[C@H]1O[C@H](n2cnc3c(NCC(c4ccccc4)c4ccccc4)nc(C(=O)NCCNC(=O)NC4CCN(c5ccccn5)CC4)nc32)[C@H](O)[C@@H]1O", "Potency": "inactive"},
      {"compound": "C=C[C@H]1[C@H](O[C@@H]2O[C@H](CO)[C@@H](O)[C@H](O)[C@H]2O)OC=C2C(=O)OCC[C@]21O", "Potency": "inactive"},
      {"compound": "Nc1c(Br)cc(Br)cc1CNC1CCC(O)CC1", "note": "(stereo not drawn)", "Potency": "inactive"},
      {"compound": "CCC(C)/C=C(C)/C=C/C1=CC2=C(Cl)C(=O)C(C)(OC(C)=O)C(=O)C2=CN1C1CCCCN(C(CCC(N)=O)C(=O)O)C1=O", "note": "(stereo not drawn)", "Potency": "inactive"},
      {"compound": "CCC[C@@H]1C[C@@H](C(=O)N[C@@H]([C@H]2O[C@H](SC)[C@H](OP(=O)(O)O)[C@@H](O)[C@H]2O)[C@H](C)Cl)N(C)C1", "Potency": "inactive"},
      {"compound": "COc1cc([C@H]2OC[C@@H]3[C@@H](c4ccc(O[C@@H]5O[C@H](CO)[C@@H](O)[C@H](O)[C@H]5O)c(OC)c4)OC[C@]23O)ccc1O", "Potency": "inactive"},
      {"compound": "COCCN(C)Cc1ccc2nc3sc(C(=O)N(C)C4CCCCC4)cn3c2c1", "Potency": "inactive"},
      {"compound": "CCC(=O)O[C@]1(C(=O)CCl)[C@@H](C)C[C@H]2[C@@H]3C[C@H](F)C4=CC(=O)C=C[C@]4(C)[C@@]3(F)[C@@H](O)C[C@@]21C", "Potency": "inactive"}
    ]}
  ]
}
